Records with an inconclusive call do not appear. Values without a mark were called inactive. The source made the active and inactive calls. The call rests on the fitted dose curve; in most records, active means well fitted inhibition curve with a large enough effect; inconclusive means small, poorly fitted or top-dose-only effect; inactive means no such curve, though single readings can be large or run the other way.
Biological target: Retinal dehydrogenase 2 (Homo sapiens) (UniProt O94788)
Experiment: qHTS for Inhibitors of the Aldehyde Dehydrogenase Family (ALDH1A2) Confirmation screens (AID 2061314); further: nearly all actives have a fitted effect of over 65% in size; on activity, negative = inhibition: on the % scale 0 is the no-effect control and ±100 the full control effect
Details: ALDH1A2 enzyme inhibition qHTS confirmation; series mostly up to 45.9 µM; activity, negative = inhibition: at the top concentration

Structure (SMILES) | activity, negative = inhibition [%] | outcome
O=C(NCCOc1ccccc1)[C@@H]1C[C@@H](c2ccc(F)cc2)N([S+](=O)([O-])c2ccccc2)C1 | -9.76 | 
CC(=O)Nc1ccc(S(=O)(=O)N[C@@H]2C=C[C@@H](c3c(C)nn(-c4ccc(C(C)(C)C)cc4)c3C)C2)cc1 | 2.6 | 
COc1ccc(OC)c(N(CC(=O)NCc2ccccc2)S(=O)(=O)c2ccccc2)c1 | -16.7 | 
CC(Cn1cncn1)NC(=O)c1cccc(S(=O)(=O)N2CCOCC2)c1 (centres undefined) |  | inactive
Cc1nc2c(c(C)c1CCC(=O)Nc1ccc(F)cc1)c(=O)n(C)c(=O)n2C |  | inactive
CCCCOc1cccc(C(=O)Nc2cc(NC(=O)c3ccco3)ccc2OC)c1 | -17.3 | 

Biological target: Retinaldehyde dehydrogenase 3 (Homo sapiens) (UniProt P47895)
Experiment: qHTS for Inhibitors of the Aldehyde Dehydrogenase Family (ALDH1A3) Primary screen (AID 2061315); further: potency means the concentration at half of the fitted maximal effect;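 on activity change, negative = inhibition: plate controls were DMSO vehicle for no effect and reference inhibitor for full effect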
Details: ALDH inhibition qHTS; series mostly up to 56 µM; activity change, negative = inhibition: at the top concentration

Structure (SMILES) | activity change, negative = inhibition [%] | Potency
C=CC(=O)N1CCC[C@@H](n2nc(-c3cccc(C(=O)Nc4ccc(C(C)C)c(C)c4)c3)c3c(N)ncnc32)C1 | -9.06 | 
Oc1ccc(Nc2ccccc2F)c2cccnc12 |  | 1.26 µM (active)
Cc1csc(CNc2ncnc3cc(-c4ccc5c(c4)OCO5)ccc23)n1 | -4.29 | 
COC(=O)CCSC/C=C(\C)CCn1cc(CCc2ccc(-c3ccccc3)cc2)nn1 | -38.4 | 
N#Cc1cccc(OC2=NS(=O)(=O)c3ccccc32)c1 | -18.4 | 

Biological target: Aldehyde dehydrogenase 1A1 (Homo sapiens) (UniProt P00352)
Experiment: qHTS for Inhibitors of the Aldehyde Dehydrogenase Family (ALDH1A1) Confirmatory screens (AID 2061316); further: nearly all actives have a fitted effect of over 65% in size; further: potency means the concentration at half of the fitted maximal effect; on activity change, negative = inhibition: on the % scale 0 is the no-effect control and ±100 the full control effect
Details: ALDH inhibition qHTS; series mostly up to 47.3 µM; activity change, negative = inhibition: at the top concentration

Structure (SMILES) | Potency | activity change, negative = inhibition [%]
Cc1ccnc(NC(=S)N2CCN(c3ccc(O)cc3)CC2)c1 | 7.98 µM (active) | 
Cc1ccnc(NCc2ccc(O)c3ncccc23)c1 | 8.96 µM (active) | 
Oc1ccc(Nc2ccccc2F)c2cccnc12 |  | -31.2
CCc1noc(-c2cccn3c(CNC(=O)COc4ccc(F)cc4)nnc23)n1 |  | -18
Cc1csc(CNc2ncnc3cc(-c4ccc5c(c4)OCO5)ccc23)n1 | 11.3 µM (active) | 
CC(=O)Nc1sc2c(c1-c1cc3ccccc3o1)CCNC2 | 8.96 µM (active) | 
COC(=O)CCSC/C=C(\C)CCn1cc(CCc2ccc(-c3ccccc3)cc2)nn1 | 4.49 µM (active) | 
N#Cc1cccc(OC2=NS(=O)(=O)c3ccccc32)c1 | 5.04 µM (active) | 

Reference: PubChem BioAssay (NCATS)
